One may read the viability as a read-out of living cells in per cent, often relative to untreated cells.

Experiment [1] can be described thus: Quantitative High-Throughput drug screen in 47 multiple myeloma cell lines against the NCATS MIPE library collection: LP1_DSMZ cell viability assay (AID 1918982). Further: nearly all actives have a fitted effect of over 35% in size. A digest of the protocol:
(§1)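 Inhibition of viability over 48 h was scored by ATP content (CellTiter-Glo) in 500-cell wells. Zero and full viability were defined by media-only and DMSO-only wells.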

A short description of experiment [2]: Quantitative High-Throughput drug screen in 47 multiple myeloma cell lines against the NCATS MIPE library collection: KMS28PE_JCRB cell viability assay (AID 1918983). Further: nearly all actives have a fitted effect of over 35% in size. A digest of the protocol: as §1
Experiment [3] is described as follows: Quantitative High-Throughput drug screen in 47 multiple myeloma cell lines against the NCATS MIPE library collection: L363_DSMZ cell viability assay (AID 1918984). Further: nearly all actives have a fitted effect of over 40% in size. A digest of the protocol:
as §1

Experiment [4] in a line: Quantitative High-Throughput drug screen in 47 multiple myeloma cell lines against the NCATS MIPE library collection: KMS34_JCRB cell viability assay (AID 1918985). Further: nearly all actives have a fitted effect of over 40% in size. A digest of the protocol: as §1
Experiment [5] can be described thus: Quantitative High-Throughput drug screen in 47 multiple myeloma cell lines against the NCATS MIPE library collection: OCIMY7_PLB cell viability assay (AID 1918987). Further: nearly all actives have a fitted effect of over 65% in size. To be noted: OCI-MY7 myeloma viability, CellTiter-Glo ATP, 48 h; viability (% of DMSO): at 45.8 µM (top of the series). A digest of the protocol:
as §1
For orientation: ATP-based viability assays read luminescence as a measure of living cells.

Experiment [6] is described as follows: Quantitative High-Throughput drug screen in 47 multiple myeloma cell lines against the NCATS MIPE library collection: OCIMY5_PLB cell viability assay (AID 1918988). Further: nearly all actives have a fitted effect of over 65% in size. A digest of the protocol: as §1
Experiment [7] in a line: Quantitative High-Throughput drug screen in 47 multiple myeloma cell lines against the NCATS MIPE library collection: U266_ATCC cell viability assay (AID 1919864). Further: nearly all actives have a fitted effect of over 35% in size. The method in brief:
as §1

The nature of experiment [8]: Quantitative High-Throughput drug screen in 47 multiple myeloma cell lines against the NCATS MIPE library collection: XG6_PLB cell viability assay (AID 1919865). Further: nearly all actives have a fitted effect of over 40% in size. A digest of the protocol: as §1
Experiment [9] is described as follows: Quantitative High-Throughput drug screen in 47 multiple myeloma cell lines against the NCATS MIPE library collection: OPM1_PLB cell viability assay (AID 1918989). Further: nearly all actives have a fitted effect of over 40% in size. The method in brief: as §1
Experiment [10] can be described thus: Quantitative High-Throughput drug screen in 47 multiple myeloma cell lines against the NCATS MIPE library collection: SKMM1_PLB cell viability assay (AID 1919863). Further: nearly all actives have a fitted effect of over 35% in size. To be noted: SKMM1 myeloma viability, CellTiter-Glo ATP, 48 h; viability: stronger effect = lower value. A digest of the protocol:
as §1

Records with an inconclusive call do not appear. A number with no mark means an inactive call. Active and inactive are the calls of the source. The call rests on the fitted dose curve; in most records, active means well fitted cell-killing curve with a large enough effect; inconclusive means small, poorly fitted or top-dose-only effect, or effect the other way; inactive means no such curve, though single readings can be large or run the other way.
Potency means the concentration at half of the fitted maximal effect.

For `CN(CC(=O)N(Cc1ccc(C2CCCCC2)cc1)c1ccc(C(=O)O)c(O)c1)S(=O)(=O)c1c(F)c(F)c(F)c(F)c1F`, the Potency in [1] was 20.9 µM (active); in experiment [2], 29.6 µM (active); in [3], 9.35 µM (active); in experiment [4], 20.9 µM (active); in experiment [5], 8.33 µM (active); in [6], 18.7 µM (active). Also, the figures for the Potency in experiment [7] and in experiment [8] were 13.2 µM (active) and 4.69 µM (active), respectively.
Consider `CC1=C(C(=O)Nc2cc3cn[nH]c3cc2F)C(c2ccc(Cl)cc2F)N=C(c2ccnc(Cl)c2)N1` (stereo unspecified), for which the Potency result in experiment [1] was “inactive”. Moreover, the Potency in experiment [2] is 20.9 µM (active); in [3] it was 18.7 µM (active); in experiment [5], 5.9 µM (active); in experiment [6], 16.6 µM (active); in experiment [9], 18.7 µM (active); in experiment [8] it was 14.8 µM (active).
Consider `COc1cc2c(Nc3ccc(Cl)c(Cl)c3F)ncnc2cc1OCC1C[C@@H]2CN(C)C[C@H]2C1`, for which the Potency in experiment [1] is 18.7 µM (active); in [2] it was 16.6 µM (active); in [3], 1.66 µM (active); in experiment [5], 0.209 µM (active); in [6] it was 1.87 µM (active); in experiment [9] it was 3.32 µM (active). For the same compound, the Potency was 5.9 µM (active) in experiment [10] and 23.5 µM (active) in experiment [7].
Consider `NC[C@H]1O[C@H](O[C@H]2[C@@H](O)[C@@H](O[C@H]3O[C@H](CO)[C@@H](O)[C@H](N)[C@@H]3O)[C@H](N)C[C@@H]2N)[C@H](N)C[C@H]1O`, for which the Potency result in [1], in experiment [2], in experiment [3], in experiment [4], in [6] and in experiment [7] was “inactive” throughout. In experiment [8], the Potency result was “inactive”.
On to `CC(C=CC(=O)NO)=C[C@@H](C)C(=O)c1ccc(N(C)C)cc1`, for which the Potency was 0.372 µM (active) in experiment [1]; 0.296 µM (active) in [2]; 0.132 µM (active) in experiment [3]; 0.148 µM (active) in [5]; 0.166 µM (active) in experiment [6]; 0.332 µM (active) in experiment [9]. The Potency in experiment [10] is 0.166 µM (active); in [8], 0.469 µM (active).
On to `O=C1NC(=O)[C@@H](c2cn3c4c(cccc24)CCC3)[C@H]1c1c[nH]c2ccccc12`, for which the Potency in experiment [1] was 1.05 µM (active); in experiment [2], 0.833 µM (active); in experiment [3], 0.118 µM (active); in experiment [5], 0.0372 µM (active); in [6] it was 0.132 µM (active); in [9], 2.09 µM (active). Moreover, the Potency in experiment [10] is 0.132 µM (active).
For `Nc1cccc2c1C(=O)N(C1CCC(=O)NC1=O)C2=O` (stereo unspecified), the Potency result in experiment [1], in experiment [3] and in experiment [8] was “inactive” throughout. Also, the Potency in experiment [2] is 0.0833 µM (active); in experiment [4] it was 0.0021 µM (active); in experiment [6], 10.5 µM (active).
`CCN(C(=O)c1c(O)c2c(Cl)cccc2n(C)c1=O)c1ccccc1`: the Potency result in experiment [1], in [2], in experiment [3], in experiment [5], in experiment [6] and in experiment [9] was “inactive” throughout. In addition, the Potency entry in [7] and in [8] was “inactive” each time.
For `Oc1cc(-c2nc(-c3ccccc3)[nH]c2-c2ccncc2)ccc1Cl`, in experiment [1], the Potency result is “inactive”. In addition, the Potency in experiment [2] was 20.9 µM (active); in experiment [3], 0.332 µM (active); in experiment [4] it was 16.6 µM (active); in experiment [6] it was 18.7 µM (active); in [9], 14.8 µM (active); in experiment [10] it was 16.6 µM (active). In addition, the Potency in [8] is 2.35 µM (active).
For `CC(=O)O[C@H]1C[C@@H]2CC[C@H]3[C@H]4C[C@H]([N+]5(C)CCCCC5)[C@@H](OC(C)=O)[C@@]4(C)CC[C@@H]3[C@@]2(C)C[C@H]1N1CCCCC1`, the Potency entry in experiment [1], in experiment [3], in [5], in experiment [9] and in experiment [8] was “inactive” each time. Moreover, the Potency in experiment [2] is 0.332 µM (active). Besides, in [10], the viability is 143%.
Take `CC(C)N(CC[C@H](c1ccccc1)c1cc(CO)ccc1O)C(C)C`: the Potency result in [1], in experiment [2], in experiment [3], in experiment [4] and in experiment [8] was “inactive” throughout.
For the compound `O=c1[nH]c(=O)n([C@H]2C[C@@H](O)[C@@H](CO)O2)cc1C=CBr`, the Potency entry in [1], in [2], in experiment [3], in experiment [4], in experiment [7] and in experiment [8] was “inactive” each time. In addition, the Potency in experiment [9] is 0.105 µM (active).
In the case of `OCCNC1CCCc2c1[nH]c1ccc(-c3ccccc3)cc21` (stereo unspecified), the Potency in experiment [1] is 23.5 µM (active); in experiment [2], 23.5 µM (active); in experiment [3], 9.35 µM (active); in experiment [5], 20.9 µM (active); in experiment [6] it was 18.7 µM (active); in [9] it was 8.33 µM (active). Also, the Potency in experiment [10] is 26.4 µM (active).
With `C#C[C@]1(O)CC[C@@H]2[C@@H]3CCC4=CC(=O)CC[C@@H]4[C@H]3CC[C@@]21CC`, the Potency entry in [1], in experiment [2], in experiment [4], in [5] and in experiment [8] was “inactive” throughout. Besides, the figures for the Potency in [3] and in experiment [6] were 0.0083 µM (active) and 18.7 µM (active), respectively.
As to `CCCc1nc(C(C)(C)O)c(C(=O)O)n1Cc1ccc(-c2ccccc2-c2nn[nH]n2)cc1`, the Potency entry in experiment [1], in experiment [2], in experiment [3], in [4] and in [8] was “inactive” in each case. Besides, the viability in [10] is 131%.
For `C=CC(=O)Nc1ccc2ncnc(Nc3ccc(OCc4cccc(F)c4)c(Cl)c3)c2c1`, the Potency in experiment [1] is 5.9 µM (active); in experiment [2] it was 2.64 µM (active); in [3] it was 0.0296 µM (active); in experiment [5] it was 0.105 µM (active); in experiment [6] it was 0.0526 µM (active); in [9] it was 0.209 µM (active). Further, the Potency in experiment [10] was 6.62 µM (active); in experiment [7], 14.8 µM (active); in experiment [8], 0.0148 µM (active).
On to `COc1cc(C)c(C=CC(C)=CC=CC(C)=CC(=O)O)c(C)c1C`, for which the Potency result in experiment [1], in experiment [2], in experiment [3], in experiment [4], in [7] and in experiment [8] was “inactive” in each case. For the same compound, in [10], the viability was 132%.
As for `COc1cc(C=CC(=O)CC(=O)C=Cc2ccc(O)c(OC)c2)ccc1O`, the Potency is 30.3 µM (active) in experiment [1]; 17.1 µM (active) in [2]; 3.03 µM (active) in experiment [3]; 2.15 µM (active) in experiment [5]; 12.1 µM (active) in [6]; 3.82 µM (active) in experiment [9]. Moreover, the results for the Potency in [10], in experiment [7] and in [8] were 15.2 µM (active), 34 µM (active) and 10.8 µM (active), respectively.

These data come from PubChem BioAssay (NCATS).
